Screening data (PubChem BioAssay)
Pf Dd2 growth: Plasmodium falciparum Dd2 growth inhibition; P. falciparum Dd2 growth, SYBR Green, 72 h; Potency, µM (titrated, usually from 28.9 µM), actives largely listed as inhibitors; actives 4.3% (n = 120,000); AID 1347417; active = well fitted inhibition curve with a large enough effect; note: nearly all actives have a fitted effect of over 65% in size
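Readout: SYBR Green fluorescence, 485 nm excitation, 535 nm emission, after ~16 h lysis at 37C. Before that, Dd2-infected red cells (2.5% hematocrit) grew 72 h with compound, 29 uM top final concentration.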
Of the large screens only hits and unclear results are named; the others gave an inactive call; ! = not active in a repeat. The entries come from a sample that favours hits as a whole.

Cc1ccc(C(=O)N2CCC3(CC2)NC(=O)N(Cc2ccccc2)C3=O)cc1	none
COc1ccc(C(=O)N2C[C@@H](Oc3cccnc3)C[C@H]2C(N)=O)cc1	none
COCCN1CCC2(CCC1=O)CCN(C(=O)C1CCOCC1)CC2	none
CCc1nc2c(c(-c3ccc(O)cc3)n1)CCN(Cc1cccn1C)CC2	Pf Dd2 growth 8.9µM
COc1ccc(CNC(=O)[C@@H]2CCC[C@@H](NC(=O)c3ccc(C#N)cc3)CN(C)C(=O)C2)cc1	none
CN(C)[C@@H]1[C@@H](NC(=O)CCc2nc3ccccc3[nH]c2=O)[C@H]2CCO[C@H]21	none
COc1ccccc1Cn1ccn(CC(=O)Nc2c(C)cc(C)cc2C)c(=O)c1=O	none
Cc1cccc(CN2CCOc3c(O)cc(-c4ccccc4C)cc3C2)n1	Pf Dd2 growth 8.9µM
COc1ccc(CN2CCOC[C@H]2c2ncc(-c3ccc(C)cc3)[nH]2)cc1	none
COc1ccc(CCNC(=O)c2ccc3c(c2)N(Cc2ccccc2Cl)C(=O)c2ccccc2S3)cc1OC	Pf Dd2 growth 11µM
CCOC(=O)c1nc(Nc2ccccc2C)c2ccccc2n1	none
CS(=O)(=O)N1CCCN(C(=O)c2ccncc2)CCNC(=O)CC1c1ccccc1 (stereo not drawn)	none
O=C1COc2cc(C(=O)NC3CC(c4nnc(CO)n4C4CC4)C3)ccc2N1 (stereo not drawn)	Pf Dd2 growth 6.3µM
CCc1c(C)c(C#N)c2nc3ccccc3n2c1Nc1cccc(C(F)(F)F)c1	Pf Dd2 growth 2.2µM
CCOC(=O)C1CCN(C(=O)CCN(CC)C(=O)c2cc(C)oc2C)CC1	none
CCOC(=O)c1c(NC(=O)c2ccc(S(=O)(=O)N3CCC(C)CC3)cc2)sc2c1CCN(CC)C2	Pf Dd2 growth 8.9µM
CC(C)C[C@H](CO)NC(=O)C[C@@H]1c2nc(NC(=O)C(C)(C)C)sc2C[C@@H]2[C@](C)(CO)[C@H](O)CC[C@]21C	Pf Dd2 growth 8.91µM
CS(=O)(=O)N(C1CC1)C1CCOC2(CCN(C(=O)c3cc(F)ccc3F)CC2)C1 (stereo not drawn)	none
O=C(O)C[C@@H]1CCN(C(=O)Nc2ccccc2)C[C@@H]1CCN1CCC(n2c(=O)[nH]c3ccccc32)CC1	none
O=C1NC2(CCCN(Cc3ccc(C(F)(F)F)cc3)C2)COc2ccccc21 (stereo not drawn)	Pf Dd2 growth 11.2µM!
CC(C)c1nc2c(c(-c3ccc(Cl)cc3)n1)CN([S+](=O)([O-])c1cccs1)CC2	none
COc1cccc(-c2n[nH]c3c2CC(=O)N(Cc2ccccn2)C3)c1	none
CCOCCOc1cccc(C(=O)N2C[C@H](C3CC3)[C@@H](N)C2)c1	none
CC(C)c1nc2c(c(-c3ccc(O)cc3)n1)CN(Cc1ccccn1)CC2	none
CC(C)CCN1CC(C(=O)NCc2ccncc2)C2(CCOCC2)C1 (stereo not drawn)	none
CC(=O)N1CC2(Cc3ccccc31)CN(C(=O)c1ccc(C(F)(F)F)cc1)C2	none
CNC(=O)[C@@H]1CN(C(=O)c2cc3ccccc3[nH]2)C[C@H]1COC	none
Cc1ccc(Cl)cc1N1CCN(C(=O)c2cc3c(=O)n(C)c4ccccc4c3s2)CC1	none
Cc1cccc(N2CCN(C(=O)c3noc(-c4ccc[nH]c4=O)n3)CC2)c1	none
COCC(=O)N[C@@H]1CN(C(=O)C2CC2)CC[C@@H]1c1nc(C)no1	none
CCc1cc(=O)n(CC(=O)N2CCN(c3ccccc3OC)CC2)c(-c2ccccc2)n1	none
CCC(=O)C1=C(c2cccc(OC)c2)N(C(=O)CC)n2c(nnc2C2CCCCC2)S1	Pf Dd2 growth 2.8µM
CN1C(=O)C(c2ccccc2)CC12CCN(S(C)(=O)=O)CC2 (stereo not drawn)	none
CC(=O)N(C)Cc1cccc(C(F)(F)F)c1	none
COc1cccc(NC(=O)c2ccc(-c3nnc4ccc(NC(=O)C5CCC5)cn34)cc2)c1	Pf Dd2 growth 0.282µM
C=C[C@H]1CN2CC[C@H]1C[C@@H]2CNC(=O)C1CC1	none
Cc1cc(C(=O)NCc2cccs2)c2c(C3CCNC3)noc2n1 (stereo not drawn)	none
COc1ccc(-c2cnc3[nH]cc(CC(=O)N4CCNC(=O)C4)c3c2)cc1	Pf Dd2 growth 7.9µM
CCCS(=O)(=O)N1CCC(Cn2c(C)cnc2C2CC2)CC1	none
O=C(NCCc1ccc(Cl)cc1)c1nc(-c2ccc(Cl)cc2Cl)c2ccccn12	none
O=C(NCc1nnc2cc(-c3nc(C4CC4)no3)ccn12)c1ccc(F)c(F)c1	none
CCOc1ccc(C2Cn3nnc(-c4nc(-c5ccc(OC)c(F)c5)no4)c3CO2)cc1 (stereo not drawn)	none
CC(C)(c1nc(-c2cccnn2)no1)n1cccc1	none
CCc1c(C)nc(C)nc1N1CCN(C)C2(CCC(=O)N(CC)CC2)C1 (stereo not drawn)	none
CCOC(=O)c1c(C)[nH]c(C)c1S(=O)(=O)NCC(=O)N1CCN(c2ccccc2F)CC1	none
O=C(NCc1ccco1)c1ccc2c(c1)N(Cc1ccccc1)C(=O)c1ccccc1S2	none
Cc1ccc(OCCC2CCN(C(=O)c3ccc(C)nc3)C2)cc1 (stereo not drawn)	none
CC(C)n1cc(CN2CCC(C3CCN(S(C)(=O)=O)CC3)C2)cn1 (stereo not drawn)	none
COCCC1(NC(=O)C2CC2)CCN(C(=O)c2ccccn2)CC1	none
CCOCCCNC(=O)c1ccc(CN2C(=O)NC3(CCS(=O)(=O)CC3)C2=O)cc1	none
CC(C)CN1C(=O)c2cccn2CC1C(=O)NCc1ccc(OC(C)C)cc1 (stereo not drawn)	none
O=C(C1CCC1)N1CCOc2ccc(CN3CCc4ccccc4C3)cc2C1	Pf Dd2 growth 10µM
CCn1c(=N)n(CCOc2ccc(Br)cc2)c2ccccc21	Pf Dd2 growth 5µM
O=C(N[C@@H]1COCC[C@@H]1OCC1CC1)c1ccc2c(c1)CCCO2	none
Cc1ccc(/C=C/c2onc(C)c2S(=O)(=O)N2CCC(C(=O)Nc3cc(F)ccc3F)CC2)cc1	none
Cc1ccc(C)c(N2CCN(C(=O)CCNS(=O)(=O)c3ccc4c(c3)CCN4C(=O)C3CC3)CC2)c1	none
CCc1ccc2c(c1)c(=O)c(S(=O)(=O)c1ccc(F)cc1)cn2CC(=O)Nc1ccccc1OC	none
Fc1cccc(-c2cnc([C@@H]3COCCN3Cc3cnc[nH]3)[nH]2)c1	none
CCC(O)CNc1ccc(-c2nc(COC)no2)cn1 (stereo not drawn)	none
CN(C)CCN1CCC(N2CCN(C(=O)c3ccnn3C)CC2)C1=O (stereo not drawn)	none
CCc1noc(-c2cn(C3CCN(C(=O)c4ccc5c(c4)OCO5)C3)nn2)n1 (stereo not drawn)	none
CCC(=O)NCCn1c(C)nc2cc(S(=O)(=O)N3CCOCC3)ccc21	none
CNC(=O)N1CCC(C2CCN(S(=O)(=O)c3ccc(C)c(F)c3)C2)CC1 (stereo not drawn)	none
COCCNc1ccc(-c2noc([C@@H]3CCCN3C3CCC3)n2)cn1	none
CCCC1CN(C(=O)OC(C)(C)C)C(C)CN1 (stereo not drawn)	none
CO[C@H]1[C@H](NC(=O)c2cc(C)nn2C)c2ccccc2C12CCNCC2	none
CCn1cc(CN2CCCCCCNC(=O)[C@@H]3CCC[C@@H]32)cn1	none
Cc1ccc(C(=O)NC(C(=O)NC2CC2)C2CCN(C(=O)c3ccccc3F)CC2)cc1 (stereo not drawn)	none
CN1C(=O)CCC2(CNC(=O)c3ccco3)CCCC=C12 (stereo not drawn)	none
O=C(C1CCOCC1)N1CCC(c2noc(COc3ccc(F)cc3)n2)C1 (stereo not drawn)	none
Cc1ccc(NC(=O)N2CCC(CCNC(=O)c3cccc(F)c3)CC2)cc1F	Pf Dd2 growth 13µM
